In all, about 54,000 compounds went through this assay and about 120 (0.22%) were called active. Entries that show only a call come without a potency. Inconclusive results (about 8%) are left out. Calls come from the whole dose curve; as a rule, active = well fitted inhibition curve with a large enough effect; inconclusive = small, poorly fitted or top-dose-only effect, or effect the other way; inactive = flat fitted curve, though single readings scatter. This excerpt belongs to a sample that is enriched for actives.
What follows are compounds tested against Fumarate hydratase, mitochondrial (Homo sapiens) (UniProt P07954) (assay: Identification of activators of human fumarate hydratase by quantitative high-throughput screening). Settings: FH coupled MDH/diaphorase resazurin fluorescence, 15 min; series mostly up to 79.9 µM.
From the text: Fumarate hydratase (FH) is a metabolic enzyme that is part of the Krebs-cycle, and reversibly catalyzes the hydration of fumarate to malate. Mutations of the FH gene have been associated with fumarate hydratase deficiency (FHD), hereditary leiomyomatosis, renal cell cancer (HLRCC), and other diseases. Currently there are no high-quality small molecule probes for studying human fumarate hydratase. To address this, we developed a quantitative high throughput screening (qHTS) FH assay and screened a total of 57,037 compounds in dose-response. While no inhibitors of FH were confirmed, a series of phenyl-pyrrolo-pyrimidine-diones (12 compounds) were identified as activators of human fumarate hydratase. […] The binding of two compounds from the series to human fumarate hydratase was confirmed by microscale thermophoresis. The low hit rate in this screening campaign confirmed that FH is a "tough target" to modulate, and the small molecule activators of human fumarate hydratase reported here may serve as a starting point for further optimization and development into cellular probes of human FH and potential drug candidates.
For primary high-throughput screen, 3 ul of FH solution (containing 13.33nM human fumarate hydratase, 13.33IU/ml malic dehydrogenase, 0.2mM NAD, 0.067mg/ml diaphorase and 0.067mM resazurin in the assay buffer (50 mM Tris pH 8.0, 5 mM MgCl2, 0.01% Brij 3) was dispensed into each well in a black solid bottom 1536-well assay plate (Greiner Bio-One) using a BioRAPTR FRD dispenser (Beckman Coulter, Brea, CA). A 1536-well pintool dispenser outfitted with 20 nl pins (Wako Automation, San Diego, CA) was used to transfer 20 nL of DMSO-solubilized compound (Cherrypick plates) to each 1536-well assay plate. Each compound was screened at five concentrations: 15 nM, 151 nM, 1.5 uM, 15.4 uM, 76.9 uM. Following compound transfer, plates were incubated in room temperature for 10 minutes. 1 uL of substrate solution containing fumaric acid (160 uM) was dispensed via BioRAPTR FRD to initiate the reaction. Plates were immediately transferred to a ViewLux microplate imager (PerkinElmer, Waltham, MA), and any resulting resorufin fluorescence was measured (exitation/emission, 525/598 nm) at 0 and 15 minutes. The exposure time is 1 second. Fluorescence from each well was normalized using enzyme-free and DMSO-treated control wells on each plate, and changes in fluorescence (delta RFU) were calculated using the difference in fluorescent signal for each well at 15 minutes versus 0 minutes.
Note: the screen sought activators but most active calls are inhibition curves; nearly all actives have a fitted effect of over 45% in size.
Potency is the fitted concentration of half-maximal effect.

Chain of Fumarate hydratase, mitochondrial (Homo sapiens) (P07954 whole entry, looked up): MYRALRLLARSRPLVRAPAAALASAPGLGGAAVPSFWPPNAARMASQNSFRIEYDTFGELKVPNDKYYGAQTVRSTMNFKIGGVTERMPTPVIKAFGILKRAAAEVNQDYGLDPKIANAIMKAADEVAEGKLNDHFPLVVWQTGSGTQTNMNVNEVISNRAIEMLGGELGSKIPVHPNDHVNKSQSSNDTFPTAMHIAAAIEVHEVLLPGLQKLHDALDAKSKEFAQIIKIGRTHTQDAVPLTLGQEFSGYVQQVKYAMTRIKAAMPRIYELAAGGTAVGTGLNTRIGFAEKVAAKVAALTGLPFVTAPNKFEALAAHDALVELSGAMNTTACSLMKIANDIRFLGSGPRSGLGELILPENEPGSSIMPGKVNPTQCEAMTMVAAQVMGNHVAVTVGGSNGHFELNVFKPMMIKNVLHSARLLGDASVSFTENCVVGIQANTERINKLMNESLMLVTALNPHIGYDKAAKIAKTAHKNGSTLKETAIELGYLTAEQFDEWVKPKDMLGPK

SMILES | activity change, negative = inhibition | Potency
C=CC(C)(O)CO[C@@H]1O[C@H](CO)[C@@H](O)[C@H](O)[C@H]1O (some centres undefined) | inactive | 
COc1cccc(C(=O)c2sc3nc(-c4ccccc4)cc(C(F)(F)F)c3c2N)c1 | inactive | 
CC[C@H](C)[C@H](NC(=O)[C@H]([C@@H](C)CC)N(C)C(C)=O)C(=O)N[C@H](C(=O)N[C@@H](CC(C)C)C(=O)[C@@]1(C)CO1)[C@@H](C)O | inactive | 
Cc1nn(C(=O)c2c(F)cccc2F)c(C)c1S(=O)(=O)N1CCOCC1 | inactive | 
C[C@@H]1C[C@@H](O)[C@@]23CO[C@]2(CO)C[C@@H](O)CC3[C@@]12CC(c1ccoc1)OC2=O (some centres undefined) | inactive | 
COc1cc(C(C)=O)c(OC)c2c1OC(C)(C)C=C2 | inactive | 
CCc1cc2c(cc3c(=O)n(CC(=O)NCCc4ccc(OC)c(OC)c4)ncn32)s1 | inactive | 
CCOc1ccccc1CNC(=O)Nc1cn(CC(C)C)c(=O)c2ccccc12 |  | 28.2 µM [activator] (active)
CCOC(=O)c1c(C)n(S(=O)(=O)c2ccc(C)cc2C)c2ccc(NS(=O)(=O)c3ccc(C)cc3C)cc12 | inactive | 
COC(=O)N1CCC(n2ncc3c(N4CCOCC4)nc(-c4ccc(NC(=O)Nc5ccc(CO)cc5)cc4)nc32)CC1 | inactive | 
COc1cccc(C(=O)NCc2ccc3c(c2)CCN3C(=O)c2ccncc2)c1 | inactive | 
COc1ccc(-c2cn3c(n2)sc2cc(C(=O)Nc4ccccc4F)ccc23)cc1 | inactive | 
Cc1cccc(N2CCN(c3c(CN4CCCC4)c(=O)oc4ccccc34)CC2)c1C | inactive | 
CCOC(=O)c1[nH]c(C)c(CCC(=O)NCc2ccccc2C)c1C | inactive | 
COC(=O)C1=CO[C@@H](O[C@@H]2O[C@H](CO)[C@@H](O)[C@H](O)[C@H]2O)[C@@H]2[C@@H](C(=O)O)CC[C@H]12 | inactive | 
COc1ccc(CCN2C(=O)N(c3cccc(OC)c3)C(=O)C2CC(=O)Nc2ccccc2)cc1 (centres undefined) | inactive | 
O=C(CSc1nccn1C1CCCC1)Nc1cc(C(F)(F)F)ccc1Cl | inactive | 
Nc1nc2c(ncn2[C@@H]2O[C@@H]3COP(=O)(O)O[C@H]3[C@H]2O)c(=O)[nH]1 | inactive | 
CNc1nc(-c2ccc3c(N)n[nH]c3c2)cc(N2CC(C(=O)NC3CCCCC3)CCC2C)n1 (centres undefined) | inactive | 
O=C(CSCc1cnn(-c2ccccc2)c1-n1cccc1)NCc1ccccc1Br | inactive | 
C[C@@H]1C/C=C/C=C\C=C\C=C\[C@H](O[C@@H]2O[C@H](C)[C@@H](O)[C@H](N)[C@@H]2O)C[C@@H]2O[C@](O)(C[C@@H](O)C[C@H]3O[C@@H]3/C=C/C(=O)O1)C[C@H](O)[C@H]2C(=O)O | inactive | 
CC1(C)C(=O)N2c3ccccc3C(O)(CC(C(=O)O)n3cnc4ccccc4c3=O)C2N1O (centres undefined) | inactive | 
Cc1ccc2nc(COc3cccc(NC(=O)c4ccccc4Cl)c3)cc(=O)n2c1 | inactive | 
CC(Nc1ncnc2nc[nH]c12)c1cc2cccc(Cl)c2c(=O)n1-c1ccccc1 (centres undefined) | inactive | 

From PubChem BioAssay AID1347055 (National Center for Advancing Translational Sciences (NCATS), 2019)
